Max activity data for 11 molecules are collected here from PubChem BioAssay AID743446 (Broad Institute, 2014).

Entries with a potency or affinity are not part of this list. Values without a mark were called inactive. How the calls were made is not given here.

This assay can be described thus: HEK293 cell cytotoxicity, dose response, cytotoxicity control, plate reader, cherry-picked samples (AID 743446). The following applies: hits give low values; at 26 µM unless noted.
For the molecule `N#C[C@@H]1[C@H](c2ccc(C#Cc3ccccc3F)cc2)[C@@H](CO)N1C(=O)C1CCC1`, the max activity is 28.6% [at 6 µM]. The result for `CN(C)c1ccc(C(=O)Nc2nc3c(s2)CCCC3)cc1` reads -30%. The result for `Cc1ccc(C(=O)n2nc(-n3cccc3)c3c(C)cc(C)nc32)cc1` reads -22.4% [at 6 µM]. As for `CC(C)CCn1cnc2c(oc3nc4c(cc32)CCCC4)c1=O`, the max activity is -17.8%. The result for `COCCn1c(C)cc(C(=O)CSc2nc3ccccc3s2)c1C` reads -17.4%.

`CCc1ccc2ncc(S(=O)(=O)c3ccc(C)c(C)c3)c(N3CCCC3)c2c1`: the max activity was 19.3% [at 0.38 µM]. The result for `COc1ccc(NC(=O)N(C)C[C@@H]2OCCCC[C@H](C)Oc3ccc(NC(=O)NC4CCCCC4)cc3C(=O)N([C@H](C)CO)C[C@@H]2C)cc1` reads 7.92% [at 0.195 µM]; that for `Cc1cc(C(=O)Nc2ccc(N3CCCCC3)cc2)no1`, 16% [at 0.195 µM]; that for `CCN(C(=O)COC(=O)C12CC3CC(CC(O)(C3)C1)C2)c1c(N)n(Cc2ccccc2)c(=O)[nH]c1=O`, 34% [at 0.1 µM]. Consider `COc1ccc(S(=O)(=O)Nc2ccc3c(c2)C(=O)N([C@@H](C)CO)C[C@@H](C)[C@H](CN(C)C(=O)Nc2cccc4ccccc24)OCCCC[C@H](C)O3)cc1`, for which the max activity was 35.8% [at 12 µM]. The result for `C[C@H](CO)N1C[C@H](C)[C@H](CN(C)C(=O)Nc2ccc(F)cc2)OCCCC[C@H](C)Oc2ccc(NC(=O)NC3CCCCC3)cc2C1=O` reads 38.8% [at 12 µM].
